# KKLEB tox = counter-screen for CF NF-kB inhibitors: cytotoxicity | KKLEB CF airway cells viability, ATPlite luminescence, overnight; hits give low values; cells stimulated with P. aeruginosa culture filtrate | activity change (cytotoxicity), % at 5 µM | 360,000 tested, 0.36% active;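 active = corrected activity change at or below -50% at 5 µM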
# LGR2 antag = Drosophila LGR2 receptor signaling inhibition; HEK293 LGR2, CRE-luciferase, bursicon-stimulated, 4 h; inhibition, % at 9.99 µM; 380,000 tested, 0.35% active; AID 720647;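 active = drop in luminescence signal, shown as inhibition above about 50% in the replicate tests, limit read from the data, passing the limit was not always enough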;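 note: agonist challenge used bursicon conditioned medium at about half maximal strength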
# HIF-2a block = blocks HIF-2a reporter activity. 786-0 RCC cells HIF-2a reporter, luciferase luminescence, overnight. inhibition, % at 18.8 µM. 360,000 tested, 0.72% active;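 active = inhibition of the luminescence signal of 40% or more relative to plate controls, in a single-dose primary screen at 18.75 µM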
# TWEAK-Fn14 inh = TWEAK-Fn14 signaling inhibition; AID 1159606; inhibition, % at 10 µM; 360,000 tested, 2% active; TWEAK-stimulated Fn14 reporter cells, luciferase luminescence, 8 h; in the data active = inhibition above about 50%
# CF NFkB block = cystic fibrosis NF-kB activation inhibition. KKLEB NF-kB-GFP reporter, PAF-induced, GFP fluorescence overnight. inhibition, % at 5 µM. 360,000 tested, 0.86% active;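 active = at least 50% inhibition at 5 µM, scaled per plate between neutral and stimulator controls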;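 note: PAF is a Pseudomonas aeruginosa culture filtrate used as stimulus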
# iPSC survival up = hiPSC single-cell survival enhancement; survival enhancement, % at 20 µM; ATPlite luminescence; 100% = ROCK inhibitor wells, 0% = DMSO; 360,000 tested, 0.044% active; in the data active = survival enhancement above about 18%;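 note: cells exposed to compounds for 16 hours before the ATP read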
# Mdm2-MdmX confirm = Mdm2/MdmX (human) interaction inhibition, confirmed. shares compounds with HIF-2a block. SaOS-2 split-luciferase Mdm2/MdmX complementation, luminescence. inhibition, % at 8 µM. 740 tested, 99% active. AID 504601;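 active = mean inhibition of the luminescence signal across two replicates at or above 26 percent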
# HIF-2a conf = HIF-2a inhibition, single concentration confirmation; 1,800 tested, 56% active; shares compounds with HIF-2a block; AID 651580; 786-0 RCC cells, HIF-2a luciferase reporter luminescence, overnight; inhibition, % at 18.8 µM;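 active = mean inhibition across four replicates of at least 40 percent at the single tested concentration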
# HIF-1a counter = HIF-1a inhibition counter-screen for HIF-2a hits | shares compounds with HIF-2a block | MiaPaCa-2 HIF-1a luciferase reporter, desferoxamine, overnight | inhibition, % at 18.8 µM | 1,800 tested, 72% active | AID 651589;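 active = mean inhibition of the reporter signal across four replicates at the single tested dose of 50% or more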
# A number is an active result; 0 = inactive; - = not tested or not shown. Sampled rows, rich in hits. Any-hit rate of the full collection: about 2.3%.
SMILES,KKLEB tox,LGR2 antag,HIF-2a block,TWEAK-Fn14 inh,CF NFkB block,iPSC survival up,Mdm2-MdmX confirm,HIF-2a conf,HIF-1a counter
O=C(CSc1ncnc2c1oc1ccccc12)Nc1nc2ccccc2s1,0,0,0,0,0,0,-,-,-
COc1cc2oc(=O)cc(-c3ccc(-c4ccc(CO)cc4)cc3)c2c(OC)c1OC,0,0,0,66,75,0,83,-,-
C[C@@H]1CN([C@H](C)CO)S(=O)(=O)c2ccc(C#CCN(C)C)cc2O[C@@H]1CN(C)C(=O)C1CC1,-,0,-,-,-,-,-,-,-
Cc1nnc(NC(=O)c2nc(S(=O)(=O)Cc3ccccc3)ncc2Cl)s1,0,0,64,91,83,0,-,0,106
Cc1cccc(C)c1NC(=O)c1nc(S(=O)(=O)Cc2ccccc2)ncc1Cl,-88,0,77,74,95,0,-,69,91
N#Cc1c(N)nc(Sc2ccc(Cl)cc2)c(C#N)c1-c1ccccc1Cl,0,0,47,58,0,0,-,0,0
O=C(Cc1ccccn1)N[C@H]1CC[C@H](CC(=O)N2CCCCC2)O[C@@H]1CO,-,0,-,-,-,-,-,-,-
C[C@@H]1CCCCO[C@H](CN(C)C(=O)Nc2ccc(F)cc2)[C@H](C)CN([C@H](C)CO)C(=O)c2cc(NS(=O)(=O)c3cccs3)ccc2O1,-,0,-,-,-,-,-,-,-
COc1ccc(OC)c(NC(=O)c2nc(S(=O)(=O)Cc3ccccc3)ncc2Cl)c1,-105,0,89,76,89,0,103,99,104
O=C(C[C@@H]1CC[C@@H]2[C@H](COC[C@@H](O)CN2C(=O)Nc2ccc(Cl)cc2)O1)NC1Cc2ccccc2C1,-,0,-,-,-,-,-,-,-
C[C@H](CO)N1C[C@H](C)[C@@H](CN(C)S(=O)(=O)c2ccc(Cl)cc2)Oc2c(NS(=O)(=O)c3ccccc3)cccc2C1=O,-,0,-,-,-,-,-,-,-
COc1cccc(OC)c1C(=O)Nc1ccc2c(c1)OCCO2,0,-,0,0,0,0,-,-,-
CCn1c(/C=C/Nc2ccccc2)[n+](CC)c2cc(Cl)c(Cl)cc21,0,0,68.3,0,0,0,-,0,87.8
Cc1[nH]nc2c1C(c1cccs1)C(C#N)=C(N)O2 (stereo not drawn),0,0,0,0,0,0,-,-,-
CC(=O)N(Cc1ccc(F)cc1)C1=C(NCCc2ccccc2)C(=O)c2ccccc2C1=O,-54.8,-,91.4,81.7,86.4,0,101.2,-,-
COc1ccc(/C=C/c2nc3ccccc3n2C)cc1,-53,96,49,76,0,0,-,89,91
CC(C)(C)n1ncc2c(=O)n(CC(=O)N3CCCc4ccccc43)cnc21,0,-,0,0,0,0,-,-,-
CCC(OC(=O)c1ccc(S(C)(=O)=O)c([N+](=O)[O-])c1)C(=O)NC1C2CC3CC(C2)CC1C3 (stereo not drawn),-74,0,81,100,104,30,-,0,105
O=C(Nc1nccs1)[C@H]1[C@H](CO)[C@H]2Cn3c(ccc(-c4cccnc4)c3=O)[C@H]2N1CC1CCCC1,-,0,-,-,-,-,-,-,-
CCCNC(=O)N1CC2(CCN(C(=O)c3cnccn3)CC2)c2c([nH]c3cc(OC)ccc23)[C@H]1CO,-,0,-,-,-,-,-,-,-
C[C@H]1CN([C@@H](C)CO)S(=O)(=O)c2ccc(-c3ccc(F)cc3)cc2O[C@@H]1CN(C)S(C)(=O)=O,-,0,-,-,-,-,-,-,-
CNC(=O)NC(=O)COC(=O)CCCSc1nc2ccccc2s1,0,-,64.2,59.1,0,0,-,84.7,56.7
CCCN(C)C[C@H]1OCc2cnnn2CCCC(=O)N([C@@H](C)CO)C[C@H]1C,-,0,-,-,-,-,-,-,-
O=C(Nc1ccccc1-c1nc2ccccc2[nH]1)c1ccc(N2C(=O)CCC2=O)cc1,0,0,45,0,0,0,-,0,0
Cc1ccc2c(C(=O)CCl)c(C)[nH]c2c1,0,0,0,0,78,0,103,-,-
O=C(CCl)N1N=C(c2cccs2)CC1c1ccco1 (stereo not drawn),0,0,0,67,0,0,103,-,-

# Compound activity: PubChem BioAssay, several laboratories
